Compounds without any hit were thinned out: in the full panel of roughly 83,000, 20% have a hit.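 Activity criterion: percent growth below 10, measured after cells in 96-well plates were exposed to a single compound concentration for 48 hours.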 Calls of active or inactive are those of the source.
Key:
Test in all cases: NCI-60 one-dose screen, 48 h (100 = growth as untreated, 0 = no growth, -100 = all killed)
Settings in all cases: 10 µM
HCT-15 colon = system: HCT-15 colon
HT29 colon = system: HT29 colon
SNB-75 CNS = system: SNB-75 CNS
SNB-19 CNS = system: SNB-19 CNS
PC-3 prostate = system: PC-3 prostate
SK-MEL-5 melanoma = system: SK-MEL-5 melanoma
UACC-62 melanoma = system: UACC-62 melanoma
LOX IMVI melanoma = system: LOX IMVI melanoma
SK-MEL-28 melanoma = system: SK-MEL-28 melanoma
SK-MEL-2 melanoma = system: SK-MEL-2 melanoma
EKVX NSCLC = system: EKVX NSCLC
SN12C renal = system: SN12C renal
UO-31 renal = system: UO-31 renal
TK-10 renal = system: TK-10 renal
ACHN renal = system: ACHN renal
CAKI-1 renal = system: CAKI-1 renal
CCRF-CEM leukemia = system: CCRF-CEM leukemia
MOLT-4 leukemia = system: MOLT-4 leukemia
A498 renal = system: A498 renal
U251 CNS = system: U251 CNS

Measured: growth

COc1ccc(C(=O)c2ccccc2CN2C(=O)c3ccccc3C2=O)cc1
inactive: HCT-15 colon 112% | HT29 colon 99.7% | SNB-75 CNS 92% | SNB-19 CNS 99.6% | PC-3 prostate 89.6% | SK-MEL-5 melanoma 100% | UACC-62 melanoma 97.2% | LOX IMVI melanoma 94.3% | SK-MEL-28 melanoma 114% | SK-MEL-2 melanoma 103% | EKVX NSCLC 101% | SN12C renal 105% | UO-31 renal 75.1% | TK-10 renal 104% | ACHN renal 102% | CAKI-1 renal 102% | CCRF-CEM leukemia 91.5% | MOLT-4 leukemia 87%

CCOC(=O)/C(=C(\C)N)C1CC(=O)NC1=O (configuration not stated)
inactive: HCT-15 colon 103% | HT29 colon 105% | SNB-75 CNS 95.1% | SNB-19 CNS 101% | PC-3 prostate 92.1% | SK-MEL-5 melanoma 97.9% | UACC-62 melanoma 103% | LOX IMVI melanoma 95.7% | SK-MEL-28 melanoma 98% | SK-MEL-2 melanoma 123% | EKVX NSCLC 102% | SN12C renal 96.5% | UO-31 renal 87.9% | TK-10 renal 118% | ACHN renal 94% | CAKI-1 renal 98.2% | A498 renal 107% | CCRF-CEM leukemia 96.2% | MOLT-4 leukemia 104%

CCOC(=O)C1=CSC2=NC3=C(CCC/C3=C\c3ccc(Cl)cc3)C(c3ccc(Cl)cc3)N12 (configuration not stated)
inactive: HCT-15 colon 91.9% | HT29 colon 82.8% | SNB-75 CNS 86.4% | SNB-19 CNS 81.3% | PC-3 prostate 101% | SK-MEL-5 melanoma 84.7% | UACC-62 melanoma 82% | LOX IMVI melanoma 74.9% | SK-MEL-28 melanoma 99.5% | SK-MEL-2 melanoma 106% | EKVX NSCLC 91.6% | SN12C renal 95% | UO-31 renal 95.2% | TK-10 renal 119% | ACHN renal 107% | CAKI-1 renal 103% | A498 renal 78.1% | CCRF-CEM leukemia 87.8% | MOLT-4 leukemia 82.2%

COc1cc(C2CC(c3cc(Cl)c(C)cc3O)=NN2c2ccc(S(N)(=O)=O)cc2)cc(OC)c1OC (configuration not stated)
active: HT29 colon 1.52% | PC-3 prostate 0.104% | SK-MEL-5 melanoma -4.95% | UO-31 renal 4.12% | ACHN renal 3.29%
inactive: HCT-15 colon 16.7% | SNB-75 CNS 45.7% | SNB-19 CNS 48.7% | UACC-62 melanoma 16.3% | LOX IMVI melanoma 16.2% | SK-MEL-28 melanoma 31.7% | SK-MEL-2 melanoma 37.7% | EKVX NSCLC 16.9% | SN12C renal 13.7% | TK-10 renal 15.3% | CAKI-1 renal 11.4% | A498 renal 43.3%

CCOC(=O)C1C(C(=O)OCC)C2C(=O)C3C(C(=O)OCC)C(C(=O)OCC)C3C(=O)C12 (configuration not stated)
inactive: HCT-15 colon 103% | HT29 colon 105% | SNB-75 CNS 99.9% | SNB-19 CNS 96.4% | PC-3 prostate 97.6% | SK-MEL-5 melanoma 100% | UACC-62 melanoma 101% | LOX IMVI melanoma 96.6% | SK-MEL-28 melanoma 105% | SK-MEL-2 melanoma 115% | EKVX NSCLC 96.3% | SN12C renal 94.2% | UO-31 renal 94.8% | TK-10 renal 112% | ACHN renal 98.8% | CAKI-1 renal 101% | A498 renal 102% | CCRF-CEM leukemia 102% | MOLT-4 leukemia 106%

Nc1ccn(Cc2nnc(CCC(=O)c3nc4ccccc4[nH]3)o2)c(=O)n1
active: MOLT-4 leukemia 8.54%
inactive: HCT-15 colon 89.2% | HT29 colon 89.5% | SNB-75 CNS 67.5% | SNB-19 CNS 91% | PC-3 prostate 77% | SK-MEL-5 melanoma 68.9% | UACC-62 melanoma 66.2% | LOX IMVI melanoma 53.9% | SK-MEL-28 melanoma 104% | SK-MEL-2 melanoma 100% | EKVX NSCLC 84.1% | SN12C renal 87.1% | UO-31 renal 44.2% | TK-10 renal 100% | ACHN renal 87% | CAKI-1 renal 82.8% | A498 renal 61.7%

Cc1c2cnccc2c(C)c2c1oc1ccccc12
inactive: HCT-15 colon 72.3% | HT29 colon 72.8% | SNB-75 CNS 106% | SNB-19 CNS 73.1% | PC-3 prostate 99.8% | SK-MEL-5 melanoma 60.1% | UACC-62 melanoma 53.9% | LOX IMVI melanoma 42.1% | SK-MEL-28 melanoma 110% | SK-MEL-2 melanoma 112% | EKVX NSCLC 38.3% | SN12C renal 69.1% | UO-31 renal 40.4% | TK-10 renal 48.4% | ACHN renal 58.6% | CAKI-1 renal 66%
active: MOLT-4 leukemia 3.5%

O=C(Nc1cc([N+](=O)[O-])c2[nH]c(=O)c3ccccc3c2c1)C(F)(F)F
inactive: HCT-15 colon 81% | HT29 colon 90.4% | SNB-75 CNS 89.3% | SNB-19 CNS 87.1% | PC-3 prostate 94.4% | SK-MEL-5 melanoma 91% | UACC-62 melanoma 81.7% | LOX IMVI melanoma 68% | SK-MEL-28 melanoma 114% | SK-MEL-2 melanoma 106% | EKVX NSCLC 67.1% | SN12C renal 76.8% | UO-31 renal 54.5% | TK-10 renal 84% | ACHN renal 58.6% | CAKI-1 renal 89.1% | CCRF-CEM leukemia 72.8% | MOLT-4 leukemia 55.2%

CCN(CCCNc1cc2c(c(N)c1S(=O)(=O)O)C(=O)c1ccccc1C2=O)c1ccccc1
inactive: HCT-15 colon 107% | HT29 colon 104% | SNB-75 CNS 88.3% | SNB-19 CNS 95.1% | PC-3 prostate 87.1% | SK-MEL-5 melanoma 95.2% | UACC-62 melanoma 92.1% | LOX IMVI melanoma 94.7% | SK-MEL-28 melanoma 102% | SK-MEL-2 melanoma 103% | EKVX NSCLC 103% | SN12C renal 87.4% | UO-31 renal 75.2% | TK-10 renal 116% | ACHN renal 103% | CAKI-1 renal 95.7% | A498 renal 103% | CCRF-CEM leukemia 102% | MOLT-4 leukemia 108%

COc1ccccc1-n1c(-c2sc(NC(C)=O)nc2C)n[nH]c1=S
inactive: HCT-15 colon 94.9% | HT29 colon 104% | SNB-75 CNS 86.4% | SNB-19 CNS 103% | PC-3 prostate 95.9% | SK-MEL-5 melanoma 105% | UACC-62 melanoma 98.5% | LOX IMVI melanoma 97.5% | SK-MEL-28 melanoma 117% | SK-MEL-2 melanoma 106% | EKVX NSCLC 67.6% | SN12C renal 101% | UO-31 renal 70.1% | TK-10 renal 130% | ACHN renal 108% | CAKI-1 renal 81% | CCRF-CEM leukemia 97.3% | MOLT-4 leukemia 92.9%

COc1cc(/C=C/c2cc(/C=C/c3ccc(O)c(OC)c3)n(C(=O)Nc3ccccc3Cl)n2)ccc1O
inactive: HCT-15 colon 15% | SNB-19 CNS 15.5% | SK-MEL-28 melanoma 12.1% | EKVX NSCLC 17.7% | SN12C renal 14.2% | TK-10 renal 16.1% | ACHN renal 12.8%
active: HT29 colon -35% | SNB-75 CNS -4.71% | PC-3 prostate 6.54% | SK-MEL-5 melanoma -23.8% | UACC-62 melanoma 1.04% | LOX IMVI melanoma 1.22% | SK-MEL-2 melanoma -12.3% | UO-31 renal -34.8% | CAKI-1 renal 7.29% | A498 renal -11.8% | CCRF-CEM leukemia -4.54% | MOLT-4 leukemia -4.57%

CCOC(=O)c1cc(C(=O)c2ccc(F)cc2F)n2ccccc12
inactive: HCT-15 colon 79.9% | HT29 colon 77.4% | SNB-75 CNS 83.6% | SNB-19 CNS 84.3% | PC-3 prostate 75.6% | SK-MEL-5 melanoma 92.6% | UACC-62 melanoma 86.4% | LOX IMVI melanoma 90.4% | SK-MEL-28 melanoma 115% | SK-MEL-2 melanoma 91.2% | EKVX NSCLC 99.7% | SN12C renal 95.9% | UO-31 renal 72.3% | TK-10 renal 115% | ACHN renal 97.1% | A498 renal 87.9% | CCRF-CEM leukemia 84.7% | MOLT-4 leukemia 87%

CC(C)(C)OC(=O)CC(S(=O)(=O)c1ccccc1)S(=O)(=O)c1ccccc1
inactive: HCT-15 colon 77.9% | HT29 colon 104% | SNB-75 CNS 99.2% | SNB-19 CNS 95.2% | PC-3 prostate 101% | SK-MEL-5 melanoma 94.2% | UACC-62 melanoma 103% | LOX IMVI melanoma 94.7% | SK-MEL-28 melanoma 105% | SK-MEL-2 melanoma 114% | EKVX NSCLC 112% | SN12C renal 96.1% | UO-31 renal 61.4% | TK-10 renal 21.4% | ACHN renal 17.8% | CAKI-1 renal 90.6% | A498 renal 102% | CCRF-CEM leukemia 46.9% | MOLT-4 leukemia 82.7%

Nc1cc(-c2ccc(Cl)cc2)nn1-c1nc2ccccc2nc1Cc1ccccc1
inactive: HCT-15 colon 74.4% | HT29 colon 69.7% | SNB-75 CNS 84.4% | SNB-19 CNS 89.9% | U251 CNS 90.8% | SK-MEL-5 melanoma 86.7% | LOX IMVI melanoma 93.3% | SK-MEL-28 melanoma 92.9% | SK-MEL-2 melanoma 100% | EKVX NSCLC 78.6% | SN12C renal 94.1% | UO-31 renal 87% | TK-10 renal 99.2% | ACHN renal 103% | CAKI-1 renal 80.7%

O=C(Nc1ccccc1)Nc1ncnc2c1ncn2-c1ccccc1
inactive: HCT-15 colon 85% | HT29 colon 75.2% | SNB-75 CNS 41.5% | SNB-19 CNS 57.7% | U251 CNS 48.9% | SK-MEL-5 melanoma 67.7% | LOX IMVI melanoma 91% | SK-MEL-28 melanoma 94% | SK-MEL-2 melanoma 104% | EKVX NSCLC 78.5% | SN12C renal 83.3% | UO-31 renal 69.4% | TK-10 renal 75.2% | ACHN renal 22.2% | CAKI-1 renal 82.5%

Cc1ccc(S(=O)(=O)N/N=C2\CCCc3ccccc32)cc1
inactive: HCT-15 colon 109% | HT29 colon 115% | SNB-75 CNS 92.4% | SNB-19 CNS 94.6% | PC-3 prostate 90.3% | SK-MEL-5 melanoma 103% | UACC-62 melanoma 92.9% | LOX IMVI melanoma 94.8% | SK-MEL-28 melanoma 105% | SK-MEL-2 melanoma 103% | EKVX NSCLC 93.6% | SN12C renal 112% | UO-31 renal 88.1% | TK-10 renal 119% | ACHN renal 94.9% | CAKI-1 renal 89.8% | A498 renal 91.8% | CCRF-CEM leukemia 91.8% | MOLT-4 leukemia 101%

Reference: PubChem BioAssay (NCI)
